From the supplement of paper PMC6555819

What was measured:
Experiment in all cases: PBM binding z-score (relative to random genomic background probes); higher = stronger binding; sequences stand for … in GC…GCGATTGACAGCGTAGAATGAAGG
[1] = system: RARb homodimer (NR concentration 270 nM)
In short: (§1)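 Ligand-free nuclear receptor dimers were bound for 1 h to custom Agilent 4×180K protein-binding microarrays. Detection used antibodies against each partner (one per run). Binding z-scores rest on regression-normalized fluorescence, with random background probes as the reference.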

[2] = system: RARg:RXRa (NR concentration 270 nM, RXRa partner concentration 90 nM)
In short: as §1

[3] = system: RARg homodimer (NR concentration 270 nM)
In short: as §1

[4] = system: RXRa DBDmut IVT, anti-RXR (DBD mutation: RXRa K156A/R161A, NR concentration 90 nM)
In short: as §1

[5] = system: RXRa homodimer (NR concentration 180 nM)
In short: as §1

[6] = system: THRa:RXRa (NR concentration 90 nM, RXRa partner concentration 90 nM)
In short: as §1

[7] = system: THRa homodimer (NR concentration 90 nM)
In short: as §1

[8] = system: VDR homodimer (NR concentration 270 nM)
In short: as §1

Row | Sequence | PBM binding z-score [1] | PBM binding z-score [2] | PBM binding z-score [3] | PBM binding z-score [4] | PBM binding z-score [5] | PBM binding z-score [6] | PBM binding z-score [7] | PBM binding z-score [8]
1 | ATCGAAAGGTCGTGAGCTGAGTATACAGAAAGGC | 2.17 | 4.41 | 3.74 | 0.921 | 5.11 | 2.31 | -0.456 | 0.299
2 | GTAACGAGGGCAAAGTTGATAGCATCTGTCGACG | 1.38 | 1.97 | 1.78 | 2.73 | 2.08 | 1.41 | -0.0253 | 1.7
3 | AGATGTAGGTTAAGGGTCATTCAGGTTGGTTCGC | 4.06 | 4.87 | 3.79 | 2.18 | 6.66 | 3.64 | 2.06 | 4.78
4 | CAAACTAGGGCACAGAGGTCAAAGTCCGTGCGTA | 4.61 | 5.79 | 5.63 | 2.66 | 5.91 | 3.79 | 1.32 | 5.23
5 | TCTTGTAGATCAAAGTTTAAGAAAGCCGAAGCCT | 0.469 | 0.16 | 0.307 | 1.22 | 0.561 | 0.0453 | -0.571 | -0.214
6 | TCATATAGGTAAATGCTAGGTGAGAGTCCGATCT | 0.0117 | 0.257 | 0.032 | 1.03 | 0.42 | 0.935 | -0.108 | 0.216
7 | GCTCGGAGGACAAGTTCAGAGCTTTGTCCGTAGA | 1.38 | 0.89 | 1.25 | 1.73 | 0.198 | 1.27 | -0.148 | 1.89
8 | TCATATAGGTAAATGCTAGGTGACAGTCCGATCT | 0.444 | 0.642 | 0.401 | 1.28 | 0.653 | 1.4 | 0.389 | 0.525
9 | CTCGAAAGATCGTGCTCAGGTGAGTATACCAAAC | -0.0864 | -0.0578 | -0.229 | -0.0478 | -0.33 | 1.28 | 0.584 | -0.082
10 | TGAATGAGATTAAAGATCAGGGAACGTGGCGTCG | -0.824 | -0.0861 | 0.247 | -1.09 | 0.253 | -0.316 | -0.698 | -0.27
11 | CGTCCAAGGTCAAAGGTCAGTGTAGAGATGACGG | 5.37 | 8.64 | 8.04 | 3.99 | 10.1 | 4.77 | 2.77 | 3.86
12 | CGTCCAAGGTCATAGGAGGTCAGTAAAGACAGAT | 5.26 | 6.85 | 7.38 | 4.16 | 6.73 | 5.25 | 3.1 | 4.5
13 | TCTTGTAGTTCAGCAGGTTAAGAAAGCTGGCCAA | 1.53 | 1.8 | 1.25 | 1.53 | 1.12 | 0.683 | 0.0556 | 0.942
14 | CGAACCAGGGCATGAGTTGATAGCAAATGCCGAT | 0.207 | 0.644 | 0.753 | 0.293 | 0.492 | 0.518 | -0.382 | 0.429
15 | CAAACTAGGTAACCGGAAGGTCAAAGTCCGCATG | 4.17 | 4.35 | 3.57 | 0.531 | 3.79 | 3.26 | 1.44 | 2.22
16 | GGACCAAGGTGAATAGGTCGTTGATGAGTAGGCG | 1.93 | 2.62 | 1.51 | -0.31 | 1.81 | 1.91 | 0.417 | 0.294
17 | CGTCCGAGGTCAGAGAGGTCAGTGAATGCCGAGT | 5.44 | 6.94 | 7.68 | 3.68 | 6.87 | 4.59 | 3 | 6.58
18 | TCTGCTAGGTCACTTGGTCAGCTAACGAGCTGCC | 3.07 | 4.03 | 4.52 | 1.54 | 2.41 | 2.58 | 0.574 | 0.129
19 | TCGTATAGGTAATACAGGTGAAAGTCGGCATCTA | 0.603 | 0.62 | 0.295 | 1.08 | 0.949 | 1.15 | 0.259 | 0.57
20 | TCTGCTAGGTCAACGATGGACAGCTAATCTGCTA | 2.79 | 3.82 | 4.71 | 0.955 | 2.5 | 2.86 | 0.203 | -0.736
21 | ACTAGCTGGTCAGCTGAGGTCACACACAATTCGG | 4.27 | 4.27 | 4.18 | 0.848 | 4.03 | 5.12 | 4.71 | 3.25
22 | GCTGCTAGTTCAGGTTGGTCAGCTAACGGGTACG | 0.833 | 0.083 | 0.586 | 1.19 | -0.153 | -0.00713 | -0.222 | 0.636
23 | TCTCGGAGGACACGAGAGGTCAGAGCTCGACATC | 4.3 | 3.89 | 4.28 | 0.77 | 3.07 | 3.98 | 1.64 | 1.81
24 | TTACCTAGGTGAAAGGTCGTTGATGCACGCCTTG | 2.24 | 3.56 | 1.38 | 0.705 | 4.66 | 3.15 | 0.624 | 1.19
25 | CCATACGGGTCACTGACAGGTTATAGCATTTGGA | 3.06 | 5.82 | 4.78 | 1.24 | 5.32 | 2.84 | -0.0458 | 1.3
26 | CCAGACAGGTGAAAGGTAACTCTGTCTGGTACGC | 0.719 | 1.24 | 0.754 | 0.07 | 2.07 | 1.01 | -0.229 | 0.0648
